Screening results from PubChem.
Rows were chosen to be rich in hits. Some 9% of all compounds tested hit in one or more screens of this group.
IMPase inh – membrane-permeable compound that blocks inositol monophosphatase. P97697. CHO-M1 cells, IP1 accumulation, HTRF TR-FRET ratio. inhibition (IP1 accumulation), % at 46.1 µM. 120,000 tested, under 10 active. AID 901; active = well fitted curve in the direction sought with a large enough effect in the signal ratio, not every such curve was filed as active; inconclusive = small, poorly fitted or top-dose-only effect, or a change in a side signal; inactive = no such curve, though single readings can be large or run the other way; the % refers to the signal ratio;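 note: cells stimulated with carbachol in lithium chloride buffer; plate controls were DMSO basal wells for no effect and reference inhibitor wells for full effect; higher means more IMPase inhibition seen as more IP1 and lower FRET ratio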
Target sequence (P97697 whole entry, looked up): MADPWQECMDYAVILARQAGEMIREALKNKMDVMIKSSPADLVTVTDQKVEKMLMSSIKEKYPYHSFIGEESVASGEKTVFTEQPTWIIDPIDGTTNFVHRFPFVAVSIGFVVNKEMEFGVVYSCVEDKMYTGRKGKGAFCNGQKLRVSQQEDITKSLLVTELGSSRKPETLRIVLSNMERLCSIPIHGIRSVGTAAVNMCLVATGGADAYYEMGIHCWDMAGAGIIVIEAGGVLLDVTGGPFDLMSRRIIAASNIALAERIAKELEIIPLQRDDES
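CHO-M1, 2000 cells/well, cultured 16–30 h; cpd up to 46 uM; carbachol (50 uM solution, stimulation buffer w/ 50 mM LiCl, pH 7.4), 30 min 37C; IP-One TR-FRET, 10 min RT; Ex 320/Em 665, 620; Hill-fit AC50.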
ALDH1A1 inh – blocks purified human ALDH1A1 activity; Purified ALDH1A1, NADH fluorescence, propionaldehyde substrate; P00352; hit rate 7.3% among 220,000; Potency, µM (series often up to 75.3 µM), without a hit: at the highest dose activity, negative = inhibition, hits mostly inhibitors;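 note: potency is the fitted concentration of half-maximal effect; plate controls were no enzyme wells and a reference inhibitor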
HPGD block – HPGD (human) dehydrogenase inhibition; Potency, µM, for inactives: at the top dose activity change, negative = inhibition, hits mostly inhibitors; P15428; hit rate 4.3% among 150,000; purified HPGD, NADH fluorescence kinetic, PGE2 substrate; AID 894; note: potency is the fitted concentration of half-maximal effect
Target sequence (P15428 whole entry, looked up): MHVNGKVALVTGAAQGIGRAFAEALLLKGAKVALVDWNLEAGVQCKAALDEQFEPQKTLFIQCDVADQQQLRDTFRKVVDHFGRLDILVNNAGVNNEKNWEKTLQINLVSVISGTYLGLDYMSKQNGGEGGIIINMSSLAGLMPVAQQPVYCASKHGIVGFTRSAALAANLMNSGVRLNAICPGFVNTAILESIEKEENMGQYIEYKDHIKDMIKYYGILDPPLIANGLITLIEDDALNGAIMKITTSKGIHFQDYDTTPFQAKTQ
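20 nM HPGD preincubated 15 min at room temperature with compound in 50 mM Tris-HCl pH 8, 0.01% Tween 20. Started with 1 mM NAD+ and 30 uM prostaglandin E2; NADH fluorescence (360/450 nm) read 5 times over 30-s intervals, last minus first.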
Starred values were filed as active, the others as inactive; ? = inconclusive; / = not tested or not shown; [ ] = remark or other dose. Unless noted, calls come from the whole dose curve; as a rule, active = well fitted inhibition curve with a large enough effect (not every such curve was filed as active); inconclusive = small, poorly fitted or top-dose-only effect, or another doubt; inactive = no such curve, though single readings can be large or run the other way. Unless noted, % is set by controls: 0 for no effect and ±100 for the full control effect.

SMILES | IMPase inh | ALDH1A1 inh | HPGD block
O=C(NCCO)c1ccc2[nH]c3c(c2c1)CCCC3 | 4 | 4% | -11%
COC(=O)C1=C(C)N(CCc2ccc(OC)c(OC)c2)C(=O)/C1=C\N(C)C | -4 | 14µM* | -7%
O=C(C1=C[C@H](C2CCCCC2)C[C@H](OCCCCO)O1)N1CCN(Cc2ccccc2)CC1 | / | 14µM* | /
CCOc1ccc(C(=O)Nc2ccccc2N2CCOCC2)cc1 | -21 | -8% | -5%
COc1ccccc1/C=C/C1(C(=O)NC2CCCC2)CC(=O)N1c1ccc(F)cc1 (stereo not drawn) | 0 | 32µM* | -12%
CC1CCc2c(sc3nc(CN4CCOCC4)nc(Sc4ccccc4)c23)C1 (stereo not drawn) | / | 25µM* | -6%
C=C1C[C@@]23CC4C5[C@@]6(C)C[C@H](O)C[C@@]57C2[C@H](O)[C@@H]1[C@H](O)[C@H]3[C@H]7N4C6 | / | 9% | 2%
O=C(Nc1ccccc1N1CCCC1)c1cccc(-c2cc3ccccc3oc2=O)c1 | / | -1% | -8%
CCc1nc(SCc2cc(Cl)ccc2OC)n[nH]1 | 9 | -3% | 13µM*
CCc1ccc(C(=O)CCC2CCCCC2=O)cc1 (stereo not drawn) | 2 | ? | 16µM*
CC(=O)c1cccc(NC(=S)NC(=O)c2ccc(Br)cc2)c1 | / | -7% | -11%
CCOC(=O)CC(NC(=O)Cn1nnc(-c2ccccc2F)n1)c1ccccc1Cl (stereo not drawn) | / | -1% | /
Cc1nc(Oc2ccc(S(=O)(=O)N3CCOCC3)cc2Cl)c2c3c(sc2n1)CCCC3 | / | ? | -17%
CC(C)NC(=O)N1CC[C@@]2(CCCN(S(C)(=O)=O)C2)C1 | / | 5% | -3%
CCCCc1nc2c(c3c1C[C@H](C)OC3)CN(S(=O)(=O)c1ccc(Cl)c3nonc13)CC2 | / | ? | -2%
CSc1nnc(C)c(=O)n1COC(=O)COc1ccc(Cl)cc1 | / | -1% | /
Cc1nn(-c2ccccc2)c(C)c1C(=O)OCC(N)=O | / | 11% | /
CCCn1c(C)nc2c(N(CCOC)CCOC)nc(C)nc21 | / | 7% | 1%
O=C(COc1c(Br)cc(Br)c2cccnc12)N1CCc2ccccc2C1 | -15 | 11µM* | 18µM*
CCOc1ccc(NC(=O)C2CC(=O)N3CCCN=C3S2)cc1 (stereo not drawn) | 2 | 14µM* | 1%
CC(=O)N(CCC(c1ccccc1)c1ccco1)Cc1cccs1 (stereo not drawn) | 9 | 1.4µM* | 28µM*
O=C(CSc1nnc(-c2ccccc2)o1)c1ccc2c(c1)OCCO2 | 7 | 3.2µM* | -7%
CCC(=O)Nc1cc(ON=C(C)C)cc([N+](=O)[O-])c1 | / | -7% | -1%
Cc1ccccc1C(N)=O | / | -4% | -9%
N#Cc1cc2c(nc1SCC(=O)N1CCCCC1)CCCCC2 | -2 | 22µM* | 25µM*
SMILES | IMPase inh | ALDH1A1 inh | HPGD block
COc1ccc(CCNC(=O)CSc2nncs2)cc1 | / | 7% | -2%
CCOC(=O)c1c(NC(=O)Cn2nnc(-c3ccc(Cl)cc3)n2)sc(CC)c1C | 11 | ? | -22%
CCOc1ccccc1Nc1nnc(SCC(=O)Nc2nc(-c3ccc(OC)cc3)cs2)s1 | / | 25µM* | /
CC(C)(C)NC[C@@H](O)COc1ccccc1C1CCCC1 | 0[20.6 µM] | -5%[20.9 µM] | -1%
Cn1nnc(NC(=S)NC(=O)c2ccc(-c3ccc(Br)cc3)o2)n1 | / | 7.9µM* | /
Nc1ccccc1S[C@@H](C[N+](=O)[O-])c1ccc2c(c1)OCO2 | / | 3.5µM* | 3.2µM*
S=C(NCC1CCCO1)NC1CC1 (stereo not drawn) | / | -1% | /
CC(SCc1cn2cc(Cl)ccc2n1)C(=O)O (stereo not drawn) | 0 | 3% | -5%
CC1(C)N(OCc2ccccc2)C(=O)C(=O)N(OCc2ccccc2)C1(C)C | 0 | 10% | -4%
O=[N+]([O-])c1cc2c(cc1/C=N\NS(=O)(=O)c1ccccc1)OCO2 | 3 | 1.6µM* | -27%
COc1ccc(NS(=O)(=O)c2ccc(N3CCOCC3)c(NC(=O)C(C)C)c2)cc1 | / | 8% | /
Cc1ccc(SCCOCCN2CCc3ccccc3C2)cc1 | / | -12% | 1%
Cc1cccc(C)c1-n1c(C)cc(/C=N\Nc2ccc([N+](=O)[O-])cn2)c1C | 5 | 10µM* | -20%
CCOC(=O)C1=C(C)N(c2ccccc2)C(=O)/C1=C\c1cccs1 | / | -9% | -2%
CCCCC[C@H](O)/C=C/C=C\CCCCCCCC(=O)O | / | 5% | -3%
Cc1cc(CC(C)C)n(-c2nc3ccccc3c(=O)n2OCc2ccccc2)n1 | -1 | 5% | -11%
CC(O)CCCCn1c(=O)c2c(ncn2C)n(C)c1=O (stereo not drawn) | / | -4% | /
CC(C)CCN1CCN(Cc2ccc(N3CCNC3=O)cc2)CC1CCO (stereo not drawn) | / | -15% | /
O=C(/C=C/c1ccc(Br)cc1)c1ccco1 | / | 15% | -15%
Cc1cc(C(=O)CSc2nnc(N)s2)c(C)n1Cc1ccco1 | / | -7% | /
COc1ccc(NC(=O)N2CC[C@@]3(CCCN(S(C)(=O)=O)C3)C2)cc1 | / | -6% | -5%
COc1ccccc1CN1CCC2(CC1)CCN(C(=O)c1ccco1)CC2 | / | ? | -1%
Cc1ccc(/C([O-])=C(/C(=S)NCc2ccco2)[n+]2ccccc2)cc1 | 1 | -7% | -11%
CC1(C)Cc2c(sc3c2c(=N)n(Cc2ccco2)c(=O)n3CC(=O)Nc2ccccc2)CO1 | 3 | ? | -9%
COc1ccc(OCCC(=O)N2CCCCC2)cc1 | 7 | 1% | 16µM*
SMILES | IMPase inh | ALDH1A1 inh | HPGD block
O=C1C(=Cc2ccco2)C(=O)c2ccccc21 | / | 13µM* | -24%
Cc1ccccc1-n1nnnc1-c1ccccc1 | 2 | 4.5µM* | -13%
CCc1ccccc1N(CC)C(=O)CCc1nc(-c2ccc(C)cc2)no1 | 9 | 1% | 25µM*
CCOC(=O)N1CCN(Cc2nc3c(c(=O)[nH]c(=O)n3C)n2CCCc2ccccc2)CC1 | 6 | ? | 3%
CC(=O)Nc1ccc(CN2CCN(CCc3ccccc3)C(CCO)C2)cc1 (stereo not drawn) | / | -16% | /
O=C(Cn1ncc(Cl)c(Cl)c1=O)c1ccc(Cl)cc1 | / | 8.9µM* | -8%
CC(C)(C)c1ccc(Oc2ccc(NC(=O)CCC(=O)OCC(=O)c3ccccc3)cc2)cc1 | 2 | / | /
O=C(COC(=O)c1cc(S(=O)(=O)N2CCOCC2)ccc1Cl)Nc1ccc2c(c1)OCO2 | -3 | ? | -11%
COc1cccc(C2CC(C(F)(F)F)n3ncc(C(=O)NCC4CCCO4)c3N2)c1 (stereo not drawn) | 0 | 3% | 14µM*
COc1cc(OC)c(OC)cc1NC(=O)CC1COc2ccccc2O1 (stereo not drawn) | 2 | 3.5µM* | -9%
Cc1cccc(C)c1Nc1c(-c2ccccn2)nc2ccccn12 | / | 7% | /
N#CC1=C2SCC(O)(c3ccccc3)N2C(=O)CC1c1ccccc1F (stereo not drawn) | 5 | ? | -15%
O=C(Nc1ccc2c(c1)OCCO2)c1ccc(Br)o1 | 5 | ? | 28µM*
COc1ccc(CCNC(=O)c2ccc(-c3cccc([N+](=O)[O-])c3)o2)cc1OC | / | 13µM* | /
Cc1cccc(Cl)c1NC(=O)N1CCCN(c2ncccc2[N+](=O)[O-])CC1 | / | -3% | /
COC(=O)[C@H](C)[C@@H]1C[C@@]1(C)[C@@H](NC(=O)OCc1ccccc1)c1ccccc1 | / | -5% | -4%
O=C(NC(=S)NCc1cccnc1)c1cccc2ccccc12 | / | -11% | /
CS(=O)(=O)N1CCc2cc(-c3csc(NC(=O)Cc4cccs4)n3)ccc21 | 15 | 13µM* | -14%
COc1ccc(C2=NN(C(N)=S)C(c3ccccc3)C2)cc1 (stereo not drawn) | / | 7.5µM* | /
CC1(C)Cc2nc3sc(C(=O)O)c(N)c3cc2CS1 | / | -11% | /
O=C(NOC(=O)c1ccccc1)c1ccccc1 | / | 20µM* | /
COc1ccc(-c2nc3ccccc3s2)cc1NC(=O)COc1cccc(C)c1 | 0 | / | /
NC(=O)C1CCN(c2nnnn2-c2ccccc2)CC1 | -1 | ? | -7%
